Assay outcomes deposited in PubChem BioAssay by several laboratories.
tim23-1 inh: tim23-1 yeast growth inhibition. S. cerevisiae tim23-1 growth, BacTiter-Glo luminescence, 24 h. inhibition, % at 20 µM. 330,000 tested, 1.3% active. AID 463212;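 active = growth inhibition of the mutant yeast at or above 50%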;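 also: temperature-sensitive mutant grown at 25 °C; plate controls were DMSO-treated mutant yeast for no effect and medium wells lacking yeast for full effect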
PfHsp90 set2: reduces growth (ATP signal) of yeast expressing P. falciparum Hsp90; S. cerevisiae expressing PfHsp90, BacTiter-Glo ATP, 48 h; yeast lacking PDR1 and PDR3 efflux regulators; inhibition, % at 9.4 µM; 310,000 tested, 0.32% active; AID 504621;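 active = every replicate shows inhibition above about 80%, whatever the replicate mean, limit read from the data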;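 also: 0% = DMSO neutral controls and 100% = 20 µM radicicol positive controls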
NLRP3 yeast inh: NALP3 inhibition in yeast | 330,000 tested, 0.39% active | Yeast reconstituted NLRP3/ASC/caspase-1, beta-gal luminescence, 24 h | inhibition, % at 10 µM;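 active = inhibition of 50% or more; inactive = inhibition below 50%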;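 also: plate controls were induced DMSO wells for no effect and uninduced yeast grown without galactose for full effect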
TIM10 inh: growth inhibitors of TIM10 yeast strain; S. cerevisiae TIM10 strain growth, BacTiter-Glo luminescence, 24 h; inhibition, % at 10 µM; 330,000 tested, 1.4% active; AID 463195;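 active = inhibition of 40% or more at the single tested concentration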;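 also: wild-type TIM10 isogenic control strain grown at permissive 25 °C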
tim10-1 inh: inhibits growth of tim10-1 mutant yeast | S. cerevisiae tim10-1 ts strain growth, BacTiter-Glo, 24 h | inhibition, % at 20 µM | 330,000 tested, 2.2% active;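 active = inhibition of at least 40%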;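 also: mutant grown at 25 °C; 0% = DMSO wells with yeast and 100% = wells holding no yeast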
NALP1 yeast inh: blocks the NALP1 inflammasome reconstituted in yeast. S. cerevisiae NALP1/ASC/caspase-1 growth, X-gal OD620, 72 h. inhibition, % at 10 µM. 280,000 tested, 0.61% active. AID 2071; in the data active = inhibition mostly above about 24%, no sharp cut-off; inactive = mostly below about 32%
tim10-1 conf: confirmation of tim10-1 mutant yeast growth inhibitors; shares compounds with tim10-1 inh; S. cerevisiae tim10-1 ts strain growth, BacTiter-Glo, 24 h; inhibition, % at 20 µM; 7,400 tested, 56% active;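 active = inhibition of yeast growth at or above a set limit in either of two repeat tests at 20 µM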;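 also: tim10-1 mutant grown at permissive 25 °C to find synthetic lethal compounds; 0% = DMSO yeast wells and 100% = medium wells without yeast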
An asterisk follows results filed as active; · = no result shown. The list is not random: actives were taken first. Their share in the collection is about 4.1%.

SMILES	tim23-1 inh	PfHsp90 set2	NLRP3 yeast inh	TIM10 inh	tim10-1 inh	NALP1 yeast inh	tim10-1 conf
CC1(C)CC(=O)C2=C(C1)N(c1cccnc1)C(N)=C(C#N)C2c1cccs1 (centres undefined)	22	2	-5	-1	40*	12	33*
Cc1ccnc(NC(=S)N2CCN(c3cccc(C(F)(F)F)c3)CC2)c1	39	-19	-7	39	43*	-11	24
Cc1noc(C)c1COc1ccccc1C(=O)NC(C)c1ccc(Cl)cc1 (centres undefined)	26	-5	3	-11	23	·	·
Cc1cc(C)c(Cn2cnc3ccccc32)c(C)c1	40	-7	0	26	43*	5	20
NC(=S)NC1CCS(=O)(=O)C1 (centres undefined)	-3	29	11	-8	-9	3	·
COc1ccc(-c2ncncc2-c2ccc(OC)c(OC)c2)c(O)c1	5	0	7	14	16	4	·
CCc1cc(-c2n[nH]c(=S)n2-c2ccccc2C)cs1	35	-17	21	22	42*	-42	35*
CN(C)c1ccc(/C=C/C=C2/SC(=S)N(c3ccccc3)C2=O)cc1	46	45	15	36	44*	3	29*
NNc1nc2c(F)cc(F)cc2s1	45	-62	10	26	41*	20	18
COc1ccc(-n2cc(-c3ccccc3)nc2SC)cc1	47	22	23	37	37	21	·
O=C1CC(N2CCC(Cc3ccccc3)CC2)C(=O)N1CCc1ccccc1 (centres undefined)	37	22	15	32	46*	14	4
CCCSc1oc(-c2ccco2)nc1S(=O)(=O)c1ccccc1	33	18	14	25	43*	25	20
Cc1oc2ccc(O)cc2c1C(=O)c1ccc([N+](=O)[O-])cc1	45	10	22	28	45*	34	27
O=C(CSCC(=O)Nc1ccccc1)N/N=C/c1c(O)ccc2ccccc12	-13	-14	16	38	42*	-14	16
CCOC(=O)c1ccc(NC(=S)NCCc2ccccc2F)cc1	27	·	29	34	40*	-5	17
Cc1cc(C)n(-c2ccc(F)cc2)c(=O)c1C(=O)O	11	32	-8	10	7	14	·
CC(Oc1cccc2ccccc12)C(=O)N/N=C/c1cccnc1 (centres undefined)	22	2	13	7	44*	23	-3
O=[N+]([O-])c1ccc(O)c(NC(=S)Nc2ccccc2)c1	35	-34	-24	38	48*	0	27
C=CCc1c(C)nc(SC)nc1Nc1ccccc1	35	·	21	20	44*	2	27
COC(=O)CCc1c(COC(C)=O)[nH]c(C(=O)OCc2ccccc2)c1C	22	7	0	16	-1	-1	·
CCOc1ccc(OCC)c(S(=O)(=O)N2CCCCC2C)c1 (centres undefined)	46	9	-1	20	43*	9	11
COc1cc(C(c2c(C)[nH][nH]c2=O)c2c(C)[nH][nH]c2=O)ccc1OC(=O)c1cccc([N+](=O)[O-])c1	4	7	-15	17	5	-3	·
COc1cc(SC)ccc1C(=O)NNC(=O)c1cc(C)oc1C	44	46	34	23	53*	·	26
NC(=O)C1CCN(C2CC(=O)N(c3ccc(F)c(Cl)c3)C2=O)CC1 (centres undefined)	45	104*	17	35	53*	2	50*
CCOC(=O)c1oc2nc(C(C)C)c3c(c2c1N)CCC3	37	12	24	21	43*	19	29
SMILES	tim23-1 inh	PfHsp90 set2	NLRP3 yeast inh	TIM10 inh	tim10-1 inh	NALP1 yeast inh	tim10-1 conf
CCOc1ccc(C(=O)CCC(=O)N2CCN(c3ncccn3)CC2)cc1	19	-4	23	25	23	12	·
CC1(C)Cc2c(cnn2-c2ccc(F)cc2)C(NC(=O)C2=NNC(=O)CC2)C1 (centres undefined)	12	-4	7	10	18	28	·
CCCCC(=O)NC(c1ccc(Cl)cc1Cl)c1ccc2cccnc2c1O (centres undefined)	-4	-78	16	-65	2	10	·
Cc1cc(C)n2c(SCc3ccccc3Cl)nnc2n1	31	-9	23	-2	43*	-11	17
Cc1ccc(C(=O)Oc2cccc(NC(=O)c3ccccc3)c2)cc1C	31	4	34	11	17	22	·
CC1CN(C(=O)CCC(=O)NC2CCCCC2)c2ccccc2S1 (centres undefined)	11	2	18	1	25	4	·
CN(c1ccc(C(=O)NCc2ccncc2)cc1)S(=O)(=O)c1ccc(Cl)cc1	1	-16	12	10	-6	10	·
Cc1ccccc1-c1n[nH]c(=S)n1Cc1ccccc1	5	2	2	26	40*	-18	16
CCn1cc(Br)c(C(=O)Nc2ccc(C(=O)OC(C)C)cc2)n1	42	-94	19	38	41*	9	34*
COc1ccc(S(=O)(=O)Nc2cccc3c2O[C@H](CN(C)C(=O)NC(C)C)[C@@H](C)CN([C@H](C)CO)C3=O)cc1	-5	9	5	-7	16	·	·
Cc1nc2c(Br)c(C)nn2c2c1CCC2	6	-3	-4	2	48*	14	30
O=C(/C=C/c1ccc(OC(F)F)cc1)OCC(=O)N1CCC(c2ccccc2)=N1	-7	-3	-3	5	2	·	·
O=C(CN1C(=O)NC2(CCCC2)C1=O)N1CCN(Cc2ccccc2)CC1	6	-42	7	-5	1	·	·
CC(C)CN(C1CCS(=O)(=O)C1)S(=O)(=O)c1ccc(C(C)C)cc1 (centres undefined)	28	2	15	9	24	·	·
COc1ccccc1OCCNC(=O)c1ccc2c(c1)CCC2	26	-3	26	5	-6	16	·
COc1ccc(NC(=S)N2CCN(S(=O)(=O)c3ccccc3)CC2)cc1OC	-4	34	20	0	-25	-6	·
CCC(=O)Nc1ccc(C2C(=O)c3ccccc3C2=O)cc1	30	30	9	18	42*	16	22
CC(C)(O)C#Cc1ccc(C(=O)N2CCN(c3ccc([N+](=O)[O-])cc3)CC2)cc1	4	17	5	27	46*	0	38*
COc1cc(C2C=C(Nc3ccccc3)C(=O)N2c2ccccc2)ccc1O (centres undefined)	21	14	27	19	42*	5	11
COc1cccc(-c2nn(C)c3sc(C(=O)NCc4ccc(C)cc4)cc23)c1	7	-35	15	21	17	-2	·
